Rows were chosen to be rich in hits. Some 5.1% of all compounds tested hit in one or more screens of this group.
CRFR2-BP ag: CRF-BP/CRF-R2 complex agonism | HEK293 CRF-R2/CRF-BP, calcium dye fluorescence (FLIPR); percent of saturating CRF peptide response | activation, % at 13.2 µM | 0.46% of 350,000 active | AID 588473;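 active = activation of at least 50%, plus an integration ratio under a set limit after plate pattern correction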
MPTP inh: blocks calcium-induced mitochondrial swelling; isolated mouse mitochondria, Ca2+ swelling absorbance, 30 min; inhibition, % at 10 µM; 1.4% of 360,000 active;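 active = inhibition of 50% or more, scaled per plate between neutral and stimulator controls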
TMEM16A act: activates or potentiates the mouse TMEM16A chloride channel; Q8BHY3; 0.3% of 340,000 active; B-score at 10 µM; HEK293 TMEM16A/YFP-H148Q/I152L, iodide quench fluorescence; stronger effect = lower value;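 active = fluorescence-ratio B-score plate-corrected deviation score at least 3 library SD below zero, with starting fluorescence score within 5 deviations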;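 also: channel opened by trigger with iodide after compound preincubation; score built on the fluorescence ratio of max minus min over baseline; more negative score means more quench and so TMEM16A activation or potentiation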
Target sequence (Q8BHY3 whole entry, looked up): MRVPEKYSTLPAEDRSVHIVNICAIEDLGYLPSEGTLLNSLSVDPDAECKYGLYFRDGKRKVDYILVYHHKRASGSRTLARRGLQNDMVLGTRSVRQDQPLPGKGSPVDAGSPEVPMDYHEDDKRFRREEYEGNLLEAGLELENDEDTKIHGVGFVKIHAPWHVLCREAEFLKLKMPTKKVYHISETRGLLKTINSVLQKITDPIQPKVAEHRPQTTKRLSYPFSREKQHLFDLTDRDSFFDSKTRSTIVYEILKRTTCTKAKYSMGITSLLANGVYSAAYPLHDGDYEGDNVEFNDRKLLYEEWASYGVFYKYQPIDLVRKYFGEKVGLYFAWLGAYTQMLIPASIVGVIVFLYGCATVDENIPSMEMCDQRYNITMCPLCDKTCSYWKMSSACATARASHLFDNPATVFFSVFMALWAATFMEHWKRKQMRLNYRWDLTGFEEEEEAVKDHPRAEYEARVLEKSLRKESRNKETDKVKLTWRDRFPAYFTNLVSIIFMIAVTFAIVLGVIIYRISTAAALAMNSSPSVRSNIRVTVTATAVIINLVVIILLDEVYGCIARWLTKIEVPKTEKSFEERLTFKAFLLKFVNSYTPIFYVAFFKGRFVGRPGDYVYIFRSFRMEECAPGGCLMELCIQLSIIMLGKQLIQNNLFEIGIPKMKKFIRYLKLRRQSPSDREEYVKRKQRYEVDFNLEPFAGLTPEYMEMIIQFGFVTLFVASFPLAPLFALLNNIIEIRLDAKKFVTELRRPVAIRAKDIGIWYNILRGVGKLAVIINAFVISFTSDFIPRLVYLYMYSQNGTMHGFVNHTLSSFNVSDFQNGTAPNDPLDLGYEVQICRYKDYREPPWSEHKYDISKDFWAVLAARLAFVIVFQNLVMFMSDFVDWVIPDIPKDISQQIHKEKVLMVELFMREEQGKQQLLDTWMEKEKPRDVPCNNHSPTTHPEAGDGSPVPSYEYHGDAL
NR3A LBD binder: modulators (binders) of human NR3A ligand-binding domain; AID 1259313; NR3A LBD differential scanning fluorimetry, Tm shift; 0% = protein alone, 100% = glycine-bound protein; Tm shift relative to glycine control, % at 25 µM; 2.5% of 340,000 active;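 active = melting temperature shift of at least 10% of the positive control shift, at one fixed dose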
TMEM16A inh: inhibitors of mouse TMEM16A calcium-activated chloride channel | 1.2% of 310,000 active | Q8BHY3 | HEK293 TMEM16A/YFP iodide influx fluorescence, ionomycin | AID 588511 | normalized B-score (activity score, 25-100; higher = stronger inhibition) at 10 µM;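 active = ratio plate-corrected score three or more library SD toward inhibition, starting fluorescence score within five deviations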;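 also: score derived from kinetic fluorescence span divided by baseline fluorescence per well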
CRFR2-BP antag: CRF-BP/CRF-R2 complex antagonism | HEK293 CRF-R2/CRF-BP, CRF-induced calcium fluorescence | inhibition, % at 11.8 µM | 0.59% of 350,000 active;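 active = inhibition of the ligand-induced calcium signal above about 50% at the single tested concentration, limit read from the data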
Rh123 counter: Rhodamine 123 counter-screen of mitochondrial pore hits. shares compounds with MPTP inh. isolated mitochondria, membrane potential, Rhodamine 123 fluorescence. inhibition, % at 10 µM. 78% of 5,000 active. AID 624504; in the data active = inhibition above about 22%
MPTP abs DR: dose response confirmation of mitochondrial permeability transition pore inhibitors; 58% of 780 active; IC50, µM; isolated mitochondria swelling, absorbance; shares compounds with MPTP inh; in the data active = IC50 below about 20 µM
MPTP cs DR: MPTP inhibitor counter-screen activity, dose response; shares compounds with MPTP inh; isolated mitochondria counterscreen, fluorescence read-out; IC50, µM; 49% of 780 active; in the data active = IC50 below about 80 µM
Of the large screens only hits and unclear results are named; the others gave an inactive call (follow-up assays come after a bar, where shown).

COc1ccc(Cl)cc1NC(=O)c1cc(-c2ccco2)on1	none
CCCN(CCC)S(=O)(=O)c1ccc(NC(=O)c2cc(C(=O)OC)cc([N+](=O)[O-])c2)cc1	MPTP inh 88 | Rh123 counter inactive | MPTP abs DR 11 | MPTP cs DR 4.5
COc1ccc(NS(=O)(=O)c2ccc(N3CCCCC3)c(N)c2)cc1	MPTP inh 90.2 (no result: TMEM16A inh) | Rh123 counter 86.8
Cc1ncoc1C(=O)Nc1ncc([N+](=O)[O-])s1	none
CNc1ccccc1C(C)(C)c1cc(-c2cc(C)cc(C)c2)no1	none
CC(=O)NC(Cc1c[nH]c2ccccc12)C(=O)N1CCN(S(=O)(=O)c2ccccc2)CC1 (stereo unspecified)	none (no result: TMEM16A inh)
CCCCN1C(=O)c2cccc3cc(O)cc(c23)C1=O	none
COc1ccc(NC(=O)Nc2cccc3c2O[C@H](CN(C)C(=O)Nc2c(C)noc2C)[C@@H](C)CN([C@H](C)CO)C3=O)cc1	none (no result: TMEM16A inh)
CCNC(=S)Nc1ccc(Cl)cc1	none
CN1CCN(/N=C/c2ccc(-c3ccccc3)cc2)CC1	MPTP inh 69.8 | Rh123 counter inactive
CNc1cnc(-c2ccc(F)c(F)c2F)cn1	none (no result: CRFR2-BP ag, TMEM16A act, NR3A LBD binder, TMEM16A inh, CRFR2-BP antag)
CCc1noc(C)c1C(=O)OCC(=O)Nc1nc(-c2ccc(F)c(F)c2)cs1	none (no result: TMEM16A inh)
C=CCN(c1ccccc1)S(=O)(=O)c1cccc(C(=O)Nc2nnc(SCC)s2)c1	MPTP inh 67.3 | Rh123 counter 66.7
CCOc1cc(/C=N/NC(=O)c2nnn(-c3nonc3N)c2C)ccc1OCc1ccc(C)cc1	none (no result: TMEM16A act, NR3A LBD binder, TMEM16A inh)
CN(C)C(=S)Nc1nc2ccccc2s1	none (no result: TMEM16A inh)
C[C@]12CC[C@H](O)CC1=C[C@H](O)C1C2CC[C@@]2(C)C1CC[C@@]2(O)C#Cc1ccc(CN)cc1 (stereo partly specified)	none (no result: TMEM16A inh)
CN(c1ccccc1)S(=O)(=O)c1ccc(NC(=O)c2ccc(F)cc2)cc1	MPTP inh 58 | Rh123 counter 61
Cn1ncc(Br)c1NC(=O)Nc1ccc(OC(F)(F)F)cc1	MPTP inh 89 | Rh123 counter 85
O=C(Nc1cccc(Cl)c1)c1cc(S(=O)(=O)NCCc2ccc(Cl)cc2)ccc1F	MPTP inh 70, NR3A LBD binder 32 | Rh123 counter 71
CC(C(=O)Nc1cccc(Br)c1)c1ccc([N+](=O)[O-])cc1 (stereo unspecified)	MPTP inh 58 | Rh123 counter 78
COc1ccccc1NC(=S)NNC(=S)Nc1ccc(OC(F)F)cc1	MPTP inh 97, NR3A LBD binder 32 | Rh123 counter 81
O=C(NCCc1cccc(Cl)c1)c1ccc(Cl)c([N+](=O)[O-])c1	MPTP inh 81 | Rh123 counter 94
CCC(Oc1ccccc1)C(=O)Nc1nnc(S(=O)(=O)N2CCCC2)s1 (stereo unspecified)	MPTP inh 85 | Rh123 counter 20
CCc1ccc2c(c1)cc(CN(C(=S)Nc1ccc(Cl)cc1)C1CC1)c1nnnn12	MPTP inh 146 | Rh123 counter inactive | MPTP abs DR inactive | MPTP cs DR inactive
C#CCN(Cc1ccco1)C(=O)c1ccc(OC2CCN(Cc3ccccn3)CC2)cc1	none
CSc1ccc(CN2CCC2(C)C(=O)Nc2cnc3ccccc3c2)cc1 (stereo unspecified)	none (no result: CRFR2-BP ag, TMEM16A act, NR3A LBD binder, TMEM16A inh, CRFR2-BP antag)
COc1ccc(/[N+]([O-])=C/c2ccco2)cc1	none (no result: TMEM16A inh)
COc1cccc(-c2cnc(C(O)c3ccc(C)cc3C)[nH]2)c1 (stereo unspecified)	none (no result: CRFR2-BP ag, TMEM16A act, NR3A LBD binder, TMEM16A inh, CRFR2-BP antag)
Cc1cc(C(=O)OC(C)C(=O)N2CCc3ccccc32)ccc1[N+](=O)[O-] (stereo unspecified)	none
CCCCCCc1cc2cc(C(=O)Nc3cccc(OC)c3)c(=O)oc2cc1O	CRFR2-BP ag 57, MPTP inh 56 | Rh123 counter 21
CC(C)(C)NNC(=S)Nc1cccc(C(F)(F)F)c1	none
N#Cc1c(NC(=S)NC(=O)c2ccccc2)sc2c1CCC2	MPTP inh 58, NR3A LBD binder 11 | Rh123 counter 37
O=C(NC(=S)Nc1ccc(CN2CCCCC2)cc1)c1cccc(OCc2ccccc2)c1	MPTP inh 84.0 | Rh123 counter inactive | MPTP abs DR inactive | MPTP cs DR inactive
O=C1C=C(c2ccc3c(c2)OCO3)C[C@@H](c2ccc3c(c2)OCO3)C1	none (no result: TMEM16A inh)
COC(=O)c1ccc2c(c1)C(C)(C)C(/C=C/c1ccc(O)cc1)=[N+]2C	CRFR2-BP ag 51, MPTP inh 86 | Rh123 counter inactive
C#CCN(C[C@@H](CC(C)C)NC(=O)OC(C)(C)C)S(=O)(=O)c1ccc(Br)cc1F	none (no result: TMEM16A act, TMEM16A inh)
Cc1cc(N2CCN(c3ccccc3)CC2)nc(NCc2ccccc2)n1	MPTP inh 64.7 | Rh123 counter 20.8
Cc1sc2ncnc(NCc3cccs3)c2c1C	MPTP inh 92 | Rh123 counter 92
COc1ccccc1OCCCCN1CCN(C(c2ccccc2)c2ccccc2)CC1	MPTP inh 82.5 | Rh123 counter inactive | MPTP abs DR inactive | MPTP cs DR 65.2
CC(=O)c1ccc2c(c1)Nc1ccccc1S2	none
CCOCCOC(=O)c1cccc2c1-c1ccccc1C2=O	none
O=C(c1cc(COc2ccc3ncccc3c2)on1)N1CCCCCC1	MPTP inh 98 | Rh123 counter 101
Cc1c(CCOC(=O)CC23CC4CC(CC(C)(C4)C2)C3)sc[n+]1CC(=O)c1ccccc1	MPTP inh 68, TMEM16A inh 100 | Rh123 counter 24
CCOC(=O)N/N=C/c1c[nH]c2ccccc12	none
CCCCC(CC)C(=O)Nc1ncc([N+](=O)[O-])s1 (stereo unspecified)	MPTP inh 97.7, TMEM16A inh 100 | Rh123 counter 100.0
FC(F)(F)c1ccccc1NC(=S)Nc1cccc(Cl)c1	MPTP inh 97, NR3A LBD binder 14 | Rh123 counter 89
NC(=O)C(c1ccccc1)c1ccc(C(=O)c2ccccc2)cc1 (stereo unspecified)	none
O=C(NCCCN1CCCC1=O)c1ccc(S(=O)(=O)Nc2cccc(C(F)(F)F)c2)cc1	none
N#C/C(=C(/O)COC(=O)c1ccccc1O)c1nc2ccccc2s1	CRFR2-BP ag 79, MPTP inh 100, NR3A LBD binder 13 | Rh123 counter 94

Screening results deposited in PubChem by several laboratories.
